SW480 rereplic: induces DNA re-replication in SW480 colon adenocarcinoma cells; SW480 DNA re-replication, Hoechst DNA content imaging, 48 h; Potency, µM (highest dose often 46.1 µM), for inactives: at the highest dose re-replication activation, hits mostly activators; 1.8% of 340,000 active; note: potency is the fitted concentration of half-maximal effect; % of control where 0% means no effect; nearly all actives have a fitted effect of over 55% in size
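First, 250 cells per well were seeded. Next, compound or vehicle (23 nL) was pinned in, plates sat 48 hr at 37 C. Finally Hoechst was added for 40 min before fluorescence scanning.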
Giardia killer: kills Giardia lamblia. Giardia lamblia trophozoite viability. activity change, % at 7.66 µM, hits read low. 0.15% of 340,000 active. AID 540267; in the data active = activity change below about -80%; inconclusive = between about -30% and that limit;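 note: parasites exposed to compound for two days anaerobically before the ATP read; % is set by controls: 0 for no effect and ±100 for the full control effect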
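ATP-content bioluminescence gauges trophozoite survival. Cells (100/well) receive compound and incubate anaerobically for 48 hrs at 37 deg C; detection reagent follows for 15-30 min at room temperature.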
MCF10A rereplic: DNA re-replication induction in MCF 10a cells; MCF 10A DNA re-replication, Hoechst nuclear intensity, 48 h; 2.9% of 350,000 active; Potency, µM (top dose mostly 46.1 µM), for the others: top-dose activity, positive = re-replication, hits mostly activators; AID 624296; note: potency is the fitted concentration of half-maximal effect; % of control where 0% means no effect; nearly all actives have a fitted effect of over 50% in size
S-ASM inh: inhibitors of human secretory acid sphingomyelinase. P17405. placental ASM, HMU-PC fluorogenic substrate, 60 min. Potency, µM (series often up to 57.5 µM), inactives show top-dose activity change, negative = inhibition, hits mostly inhibitors. 0.006% of 340,000 active; note: potency is the fitted concentration of half-maximal effect
Target sequence (P17405 47-631 limits assumed): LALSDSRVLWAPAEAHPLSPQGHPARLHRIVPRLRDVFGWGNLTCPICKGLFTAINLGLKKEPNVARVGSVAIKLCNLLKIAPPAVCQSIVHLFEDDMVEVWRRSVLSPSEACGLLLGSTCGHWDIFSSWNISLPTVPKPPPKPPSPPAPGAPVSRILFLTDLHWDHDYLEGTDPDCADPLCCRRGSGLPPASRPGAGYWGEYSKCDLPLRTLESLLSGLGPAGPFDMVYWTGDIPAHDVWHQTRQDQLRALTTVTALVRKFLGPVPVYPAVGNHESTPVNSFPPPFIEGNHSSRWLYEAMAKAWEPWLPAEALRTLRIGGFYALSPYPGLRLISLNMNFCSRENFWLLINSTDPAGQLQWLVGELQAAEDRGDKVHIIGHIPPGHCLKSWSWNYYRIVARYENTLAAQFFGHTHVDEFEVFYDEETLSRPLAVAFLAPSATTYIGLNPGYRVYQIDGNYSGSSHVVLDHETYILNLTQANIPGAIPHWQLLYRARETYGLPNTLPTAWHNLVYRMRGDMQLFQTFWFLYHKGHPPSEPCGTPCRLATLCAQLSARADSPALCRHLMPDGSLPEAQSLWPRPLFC
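HMU-PC0 cleavage (9 uM final) by human placental ASM, 60 min at 37 °C following 10 min compound exposure at RT; stopped at pH 10, fluorescence Ex 386/Em 447 nm.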
KB-V1 MDR tox: kills drug-selected multidrug resistant KB-V1 cells; KB-V1 MDR cells viability, CellTiter-Glo, 72 h; Potency, µM (highest dose often 46.1 µM), hits mostly cytotoxic; 3.4% of 400,000 active; note: potency is the fitted concentration of half-maximal effect; % is set by controls: 0 for no effect and ±100 for the full control effect; nearly all actives have a fitted effect of over 60% in size
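Cytotoxicity via CellTiter-Glo luminescence after 72 h compound exposure at 37 degrees C. Cells: drug-selected KB-V1 line, DMEM phenol-red free plus 10% FBS. Compounds tested at multiple concentrations; normalized data fitted to concentration-effect curves.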
KB-3-1 tox: KB-3-1 parental cell cytotoxicity. KB-3-1 viability, CellTiter-Glo ATP luminescence, 72 h. 1.4% of 400,000 active. Potency, µM (top dose mostly 46.1 µM), actives largely listed as cytotoxic; note: potency is the fitted concentration of half-maximal effect; % is set by controls: 0 for no effect and ±100 for the full control effect; nearly all actives have a fitted effect of over 60% in size
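Cells are dispensed, compounds pinned in, plates held at 37 °C for 72 h, then CellTiter-Glo is added and luminescence read after 10 minutes. Cell line: parental KB-3-1 in phenol-red-free DMEM, 10% FBS.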
Numbers without * were called inactive; i = inactive; ? = inconclusive; nt = no result given; [ ] = remark or other dose. Only some compounds are listed: those with a hit (about 6.9% of all), similar ones and a draw of the others. Unless noted, calls come from the whole dose curve; as a rule, active = well fitted curve in the direction sought with a large enough effect; inconclusive = small, poorly fitted or top-dose-only effect, or another doubt; inactive = no such curve, though single readings can be large; an effect the other way counts as inactive or inconclusive.

SMILES | SW480 rereplic | Giardia killer | MCF10A rereplic | S-ASM inh | KB-V1 MDR tox | KB-3-1 tox
COc1cccc(-c2nnc3sc(C4CCCCC4)nn23)c1 | 5.7% | -18.0 | ? | -6.6% | 3.66µM* | ?
O=C(NC1(C(F)(F)F)C(=O)Nc2c1c(=O)[nH]c(=O)n2CCc1ccccc1)c1ccc(Cl)cc1Cl (centres undefined) | nt | nt | nt | nt | i | i
CCCCCCN1C=CC(=C/C=C(\C#N)C(=O)OCC)C=C1 | -3.1% | -19.6 | 6.4% | -24.0% | 8.2µM* | i
O=C(COC(=O)c1ccc(C(F)(F)F)cc1)NC(=O)C1CCCCC1 | nt | -7.6 | nt | nt | i | i
CC(C)CNC(=O)CN(C1CCCCC1)S(C)(=O)=O | 6.51µM* | 13.2 | ? | 4.8% | i | i
CC(C)c1ccc(CC(=O)N2CCC2(C)C(=O)Nc2ccc3c(c2)OCCO3)cc1 (centres undefined) | nt | nt | nt | nt | 16.4µM* | i
O=C(O)c1cn2c3c(ccc(Cl)c3c1=O)OCC2 | 14.7% | -0.7 | ? | 11.4% | ? | i
CCOC(=O)c1cnc2c(OC)cccc2c1N1CCN(c2ccccn2)CC1 | -5.6% | 1.6 | ? | -0.5% | 8.2µM* | i
CCOC(=O)c1c(C)[nH]c(C)c1C(=O)COC(=O)c1cccc(S(=O)(=O)N(CC)CC)c1 | 9.1% | 2.9 | ? | -5.9% | i | i
COC(=O)c1[nH]c2ccccc2c1NC(=O)CN1CCN(C/C=C/c2ccccc2)CC1 | 15.8% | -14.5 | 9.2% | -0.8% | ? | i
COc1ccc(C)cc1NC(=O)Cn1c(=O)n(Cc2nc(C)no2)c(=O)c2ccccc21 | nt | nt | nt | nt | i | i
Cc1ccc2c(c1)Oc1ccc(NC(=O)CCl)cc1C(=O)N2 | 2.31µM* | -10.9 | 5.8µM* | -4.1% | 9.2µM* | 5.8µM*
COC(=O)c1ccc2c(=O)n(-c3ccccc3F)c(=S)[nH]c2c1 | -1.6% | -10.8 | 5.2% | 94.9% | 18.4µM* | ?
CCOC(=O)c1cc([N+](=O)[O-])sc1N | -34.2%[1.84 µM] | 0.8 | -27.6% | -3.7% | ? | i
CO[C@]1(NC(=O)C2SC(=C(C(N)=O)C(=O)O)S2)C(=O)N2C(C(=O)O)=C(CSc3nnnn3C)CS[C@H]21 (some centres undefined) | -4.6%[20.6 µM] | nt | 1.9%[20.6 µM] | nt | nt | nt
CCc1ccccc1NC(=O)CCc1nc(-c2ccc(C)cc2)no1 | -3.1% | -16.2 | 10.2% | 0.4% | i | i
Cc1ccc(S(=O)(=O)Nc2ncnc3sc(C)c(C)c23)cc1 | -3.9% | -14.7 | ? | -3.3% | 3.66µM* | ?
COc1ccc2c(c1)c1c(c(=O)n(CCc3ccccc3)c(=O)n1Cc1cccc(Cl)c1)n2C | nt | nt | nt | nt | i | i
CCOc1ccc(NC(=O)CSc2ncc3c(n2)-c2ccc(Cl)cc2N(Cc2ccccc2)S3(=O)=O)cc1 | nt | nt | nt | nt | i | i
Nc1c(Cl)ncnc1N/N=C/c1cccnc1 | -56.7% | -18.0 | 3.66µM* | 6.0% | i | i
COC(=O)N/N=C/c1ccc([N+](=O)[O-])o1 | 24.6% | ? | 317.8%[0.0737 µM] | -2.7% | ? | ?
CCC1CCCCN1S(=O)(=O)c1ccc(NC(=O)c2nc(S(C)(=O)=O)ncc2Cl)cc1 (centres undefined) | ? | -3.1 | ? | -1.6% | ? | ?
O=C(c1ccco1)N1CCN(C(=O)c2ccccc2OCc2ccc(Cl)cc2)CC1 | -4.7% | 2.0 | -2.6% | -3.6% | ? | i
C[C@]12CCC(=O)C=C1CCC1C2CC[C@@]2(C)C1CCC21OCCO1 (some centres undefined) | 20.7% | -2.0 | 20.6µM* | -0.7% | ? | i
O=S(=O)(c1ccc(NC(=S)N/N=C/c2c3ccccc3cc3ccccc23)cc1)N1CCOCC1 | 13µM* | 35.5 | ? | -0.1% | ? | 3.66µM*
SMILES | SW480 rereplic | Giardia killer | MCF10A rereplic | S-ASM inh | KB-V1 MDR tox | KB-3-1 tox
O=C(Cc1ccccc1)Nc1ccccc1Sc1ccccc1 | -90.0% | 10.1 | -1.9% | -0.4% | i | i
O=C(CCS(=O)(=O)c1ccccc1)Nc1nnc(C(F)(F)F)s1 | 13µM* | 4.0 | 23.1µM* | 0.1% | ? | ?
CCOc1ccc2cc(/C=C/C(=O)c3ccco3)c(Cl)nc2c1 | 16.4µM* | 3.1 | 5.8µM* | 41.1% | ? | ?
O=C(N/N=C\c1ccc([N+](=O)[O-])o1)c1ccc(O)cc1 | 13.4%[20.6 µM] | nt | 14.0%[20.6 µM] | nt | nt | nt
O=C1C=C(N2CCOCC2)c2ccccc2C1=O | 2.91µM* | 17.5 | ? | 1.3% | ? | ?
N=c1ccn(Cc2ccccc2Cl)cc1 | 2.0% | 10.6 | 4.0% | -1.2% | ? | ?
COC(=O)c1ccc(CNC(=O)COC(=O)c2cc(Cl)ccc2O)cc1 | -4.6% | -10.8 | 8.0% | 18.0% | i | i
